From PubChem BioAssay
In the library only some 15% were active in any assay of this set; here they are far more common.
ELG1 DNA repair = blocks ELG1-dependent DNA repair in HEK293T cells; HEK293T ELG1-luciferase reporter, luminescence, 16 h; DNA damage induced by 5-fluorouridine; Potency, µM (doses to about 46.1 µM), inactives show top-dose activity change, negative = inhibition, usual class: inhibitors; 2.3% of 330,000 active; AID 504467; note: nearly all actives have a fitted effect of over 55% in size
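Step one: seed 2,000 cells per well. Step two: pin-transfer compound or DMSO alongside 5-fluorouridine. Step three: incubate 16 hr, 37 °C, 5% CO2. Step four: add ONE-Glo, wait 30 min, read luminescence.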
Gal4-VP16 FLuc = counter-screen for ROR gamma inhibitors: Gal4-VP16 reporter; Drosophila S2 Gal4-VP16 UAS-luciferase, luminescence, 20 h; Potency, µM (titrated, usually from 53.6 µM), for inactives: at the top dose activity, negative = inhibition, actives largely listed as inhibitors; 3.5% of 310,000 active;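 note: Gal4-VP16 expression switched on by copper sulfate through the metallothionein promoter; nearly all actives have a fitted effect of over 50% in size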
RORg inh = inhibitors of mouse ROR gamma transcriptional activity; P51450; Drosophila S2 Gal4-RORgamma UAS-luciferase reporter, 20 h; Potency, µM (titrated, usually from 53.6 µM), without a hit: top-dose activity change, negative = inhibition, actives largely listed as inhibitors; 5.4% of 310,000 active; AID 2551; note: nearly all actives have a fitted effect of over 60% in size
Target sequence (P51450 whole entry, looked up, the tested form may be a part): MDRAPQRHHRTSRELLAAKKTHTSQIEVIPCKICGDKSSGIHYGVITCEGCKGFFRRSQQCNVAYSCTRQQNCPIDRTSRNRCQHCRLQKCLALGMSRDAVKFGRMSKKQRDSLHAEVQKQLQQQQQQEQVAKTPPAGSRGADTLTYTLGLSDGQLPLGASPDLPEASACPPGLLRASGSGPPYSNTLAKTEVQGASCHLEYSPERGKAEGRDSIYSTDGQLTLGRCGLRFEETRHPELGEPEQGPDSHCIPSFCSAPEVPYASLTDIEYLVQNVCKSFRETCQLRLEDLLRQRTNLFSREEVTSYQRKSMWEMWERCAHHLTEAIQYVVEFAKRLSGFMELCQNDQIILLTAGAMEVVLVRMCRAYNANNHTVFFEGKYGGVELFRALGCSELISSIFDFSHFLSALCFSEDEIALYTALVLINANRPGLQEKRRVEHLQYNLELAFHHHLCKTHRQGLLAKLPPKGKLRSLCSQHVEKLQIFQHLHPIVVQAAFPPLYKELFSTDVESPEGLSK
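Luminescence from a UAS-regulated Photinus luciferase reporter in stably transfected Drosophila Schneider cells is measured; decreased signal marks ROR gamma inhibition. Fusion expression is induced by 700 uM copper sulfate for 20 hr.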
12-LOX inh = ALOX12 (human) lipoxygenase inhibition | Potency, µM (doses to about 108 µM), for inactives: at the highest dose activity change, negative = inhibition, most hits filed as inhibitors | 1.1% of 580,000 active | purified 12hLO, xylenol orange hydroperoxide absorbance | AID 1671190 | P18054
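Purified human 12hLO (150 nM final) in 25 mM Hepes, 0.01% Triton X-100, pH 7.0 was preincubated 15 min at room temperature with compound. Then 40 uM arachidonic acid was added, 30 min. Hydroperoxide was read by Fe-XO absorbance ratio 573/405 nm.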
TDP1 cell noCPT = qHTS for Inhibitors of human tyrosyl-DNA phosphodiesterase 1 (TDP1): qHTS in cells in absence of CPT; DT40 Tdp1-/- hTDP1 cells, no CPT, ATP luminescence, 48 h; Potency, µM (top dose mostly 46.2 µM), inactives show top-dose activity change, negative = growth inhibition, usual class: inhibitors; 15% of 420,000 active; note: nearly all actives have a fitted effect of over 55% in size
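Chicken DT40 Tdp1-/- cells complemented with human TDP1, screened without camptothecin (DMSO vehicle only), 400 cells/well. Compounds pin-transferred, cells incubated at 37 °C for at least 48 hr. Growth read as ATP-dependent luminescence (CellTiter-Glo, 30 min at RT).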
TDP1 cell CPT = growth inhibition of DT40 Tdp1-/-;hTDP1 cells with camptothecin (screen for TDP1 inhibitors); AID 686979; chicken DT40 Tdp1-/-;hTDP1 cells + 20 nM CPT, ATP luminescence, 48 h; 12% of 420,000 active; Potency, µM (highest dose often 46.2 µM), without a hit: at the highest dose activity change, negative = growth inhibition, most hits filed as inhibitors; note: nearly all actives have a fitted effect of over 55% in size
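Cell growth measured by CellTiter-Glo luminescence after a minimum 48 h, 37 C compound exposure with 20 nM CPT in Tdp1-knockout DT40 cells stably expressing hTDP1, seeded 400/well; qHTS titration format.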
The depositor's hits bear a star; ? = inconclusive; nt = no result shown; [ ] = dose if it differs, or a comment. Calls come from the whole dose curve; as a rule, active = well fitted curve in the direction sought with a large enough effect; inconclusive = small, poorly fitted or top-dose-only effect, or another doubt; inactive = no such curve, though single readings can be large; an effect the other way counts as inactive or inconclusive. % is set by controls: 0 for no effect and ±100 for the full control effect; potency is the fitted concentration of half-maximal effect.

SMILES | ELG1 DNA repair | Gal4-VP16 FLuc | RORg inh | 12-LOX inh | TDP1 cell noCPT | TDP1 cell CPT
O=C(Nc1ccc(Cl)c(Cl)c1)C12CC3CC(CC(C3)C1)C2 | nt | nt | nt | 20% | nt | nt
CCOc1ccc(-c2cc(-c3nc(-c4cccnc4)no3)[nH]n2)cc1 | nt | nt | nt | 6% | nt | nt
CCCOc1ccccc1C(C)N (configuration not stated) | nt | nt | nt | 55% | nt | nt
CCOCCCNC(=O)/C(C#N)=C/c1ccc(Cl)c([N+](=O)[O-])c1 | ? | ? | 13µM* | ? | 7.3µM* | 2.6µM*
COc1ccc(NC2CCCN(Cc3cccc4cnccc34)C2)cc1OC (configuration not stated) | -22% | 10% | 16% | -17% | 21µM* | ?
S=c1[nH]nc(-c2ccncc2)n1Cc1ccco1 | 13% | 19% | 8% | ? | 2% | -4%
CCN1CNC(=S)N(c2cccc(C)c2C)C1 | 4% | ? | 11µM* | -1% | 1% | -14%
CC(=O)NCCNc1nc2c(-c3ccccc3)nnn2c2ccccc12 | 1% | -16% | ? | -3% | 8.2µM* | ?
S=C1Cc2ccccc2C(c2ccc(Cl)cc2)N1 (configuration not stated) | -14% | 5.6µM* | 6.3µM* | ? | 23µM* | ?
COc1ccc(/C=C2\SC(=O)N(CC(=O)Nc3cccnc3)C2=O)cc1OC | ? | 7% | 18% | 0% | ? | ?
Cc1oc2ccc(O)c(CN3CCOCC3)c2c1C(=O)Nc1ccccc1 | nt | nt | nt | -17% | -4% | -15%
CN(Cc1ccccc1)C(=O)c1ccc(NC(=O)Cc2ccc(NC(=O)C3CCCN(C(=O)C4CCCC4)C3)cc2)cc1 (configuration not stated) | nt | nt | nt | -5% | ? | ?
CCCOc1ccc(NC(=O)CC2C(=O)N(c3ccccc3)C(=O)N2CCC(C)C)cc1 (configuration not stated) | nt | nt | nt | -19% | 15µM* | ?
Nc1ccc(-c2n[nH]c(=O)c3ccccc23)cc1N | -4% | -14% | 5% | -1% | ? | 0.46µM*
CC(C)C[C@H]1CNC(=O)C(=O)N1C[C@@H]1CCCN1C[C@H](CC(C)C)N1C[C@H](Cc2ccc(O)cc2)N(CCc2ccccc2)C(=O)C1=O | nt | nt | nt | -18% | 4% | 6%
COc1ccc(C2C(C#N)=C(N)N(c3sc4c(c3C#N)CCCC4)C3=C2C(=O)CC(C)(C)C3)cc1 (configuration not stated) | -12% | 0% | -22% | nt | ? | 21µM*
O=C(COC(=O)CC(c1ccccc1)c1ccccc1)NCc1ccc(Cl)cc1 | 16µM* | 20µM* | 0% | -12% | -8% | -27%
CCNc1nnc(-c2ccccc2OC)s1 | ? | 5% | -7% | 352% | 3% | -18%
O=C(C1CCCO1)N1CCCC(c2ccccc2)(c2ccccc2)C1 (configuration not stated) | nt | nt | nt | -19% | nt | nt
CN(CCc1ccccn1)S(=O)(=O)c1ccc(F)cc1 | 17% | -12% | 21% | ? | -21% | -10%
CCCCCC(=O)N(O)C1CC(=O)N(c2ccccc2)C1=O (configuration not stated) | ? | 7.1µM* | 16µM* | 176% | 4.6µM* | 3.3µM*
O=C(O)CSc1ccnc2cc(Cl)ccc12 | 5% | -13% | 20% | -10% | 10% | 7%
CCn1c(SCC(=O)Nc2nccs2)nnc1-c1ccc(S(=O)(=O)N2CCCCC2)cc1 | 21µM* | -8% | 7% | 9% | 16µM* | ?
Cc1ccc(NC(=O)C2CCCN(c3nnc(-n4c(C)ccc4C)s3)C2)cc1Cl (configuration not stated) | nt | nt | nt | 3% | 21µM* | ?
CCOC(=O)c1ccc(NC(=O)Nc2cc3c(cc2N2CCCC2)n(C)c(=O)n3C)cc1 | nt | nt | nt | -18% | 23µM* | ?
SMILES | ELG1 DNA repair | Gal4-VP16 FLuc | RORg inh | 12-LOX inh | TDP1 cell noCPT | TDP1 cell CPT
COCC1CN(C(=O)c2cc(Cl)ccc2OC)CC12CCNCC2 (configuration not stated) | nt | nt | nt | 56% | nt | nt
O=C(Cc1ccc2c(c1)CCCC2)NNC(=O)c1ccncc1 | nt | nt | nt | 29% | nt | nt
CCc1ccc(NC2=CC(=O)C(=O)c3ccccc32)cc1 | 1% | nt | nt | ? | 2.9µM* | 2.3µM*
Cc1cccc2nc(CNC(=O)CN3Cc4cc(Cl)ccc4OC(C)C3)cn12 (configuration not stated) | nt | nt | nt | 8% | 5.8µM* | 4.1µM*
CC(C)c1ccc(NC(=O)c2cc(S(=O)(=O)NCC3COc4ccccc4O3)ccc2F)cc1 (configuration not stated) | ? | ? | ? | -24% | 18µM* | 23µM*
COc1ccccc1-c1cn(-c2ccccc2)c(=S)[nH]1 | ? | 5.6µM* | 2.8µM* | 0% | 21µM* | ?
Cc1cc(Cl)ccc1NC(=S)NCCCO | -3% | -2% | 7% | -25% | 3% | -16%
COc1cccc(CC(=O)Nc2nc3ccccc3[nH]2)c1 | 0% | -28%[10 µM] | ? | 3% | 0% | 15%
Cc1cccc(CNC(=O)c2ccc(Cn3c(SCc4ccccc4)nc4cccnc43)cc2)c1 | nt | nt | nt | -25% | 16µM* | ?
CCCCCCCCNS(=O)(=O)CCNCc1ccccc1 | nt | nt | nt | 26% | ? | ?
COc1ccc(CC(=O)Nc2nnc(C(C)(C)C)s2)cc1OC | ? | -2% | ? | 0% | 16µM* | ?
CCn1c(=O)c2sccc2n2c(CCC(=O)Nc3ccc(OC)c(Cl)c3)nnc12 | nt | nt | nt | -2% | -13% | -15%
CCOc1nc2ccccc2cc1C=O | -6% | -10% | -1% | 2% | 2.6µM* | 2.3µM*
Cc1cc(-c2ccc(S(=O)(=O)NCc3ccc(F)cc3)cc2)on1 | 2% | -4% | -5% | -1% | -10% | ?
Clc1ccc(-c2cnc3ccccc3n2)cc1 | ? | ? | -11% | 4% | -24% | 2%
Cc1ccc2nc(C3CCCCC3)c(Cc3ccsc3)n2c1 | nt | nt | nt | ? | 9.2µM* | 13µM*
CC(C)NCc1c(O)c(Br)cc2oc3c(c12)CCCC3 | -2% | -4%[0.365 µM] | ? | ? | -14% | 4%
COc1ccc(N(C(C)C(=O)Nc2ccc(S(=O)(=O)N3CCOCC3)cc2)S(C)(=O)=O)cc1 (configuration not stated) | 2% | -5% | -1% | 3% | ? | 9%
Nc1nccnc1C(=O)NCCSC1CCCC1 | nt | nt | nt | -2% | nt | nt
